This is an account of results in paper PMC10812921, “Transcriptional Coactivator BOB1 (OBF1, OCA-B) Modulates the Specificity of DNA Recognition by the POU-Domain Factors OCT1 and OCT2 in a Monomeric Configuration”.

For one assay, the target named is POU1 (OCT1 POU domain) (human, UniProt P14859 260-458). Briefly: EMSA-SELEX-seq; no BOB1; 20 mM Tris-HCl pH 7.6, 140 mM NaCl, 10% glycerol, 0.5 mM EDTA, 0.05% Triton X-100, 0.1 mg/mL BSA, 0.1 mg/mL poly(dI-dC), 5 mM DTT, room temperature, 20 min; high values mean tight binding. The conditions noted are these: protein: recombinant; dsDNA, one strand shown. The procedure, abridged: (§1)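 After expression in E. coli BL21, tagged POU-domain proteins were purified under denaturing conditions and then renatured. Each binding reaction held 30 ng protein and 300 ng of a PCR-amplified double-stranded random 35-nt library in 20 μL Tris–HCl pH 7.6 binding buffer, with or without 28 ng coactivator protein, for 20 min at RT. Bands holding complexes were cut from native 6% PAGE, eluted and PCR-amplified across four rounds, and the output was Illumina-sequenced. The value given for binding preference is the share, in percent, of sequenced 8-mers fitting a motif pattern.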

The target of a further assay is T1, POU2 (OCT2 POU domain) (human, UniProt P09086 175-386).
T1 sequence: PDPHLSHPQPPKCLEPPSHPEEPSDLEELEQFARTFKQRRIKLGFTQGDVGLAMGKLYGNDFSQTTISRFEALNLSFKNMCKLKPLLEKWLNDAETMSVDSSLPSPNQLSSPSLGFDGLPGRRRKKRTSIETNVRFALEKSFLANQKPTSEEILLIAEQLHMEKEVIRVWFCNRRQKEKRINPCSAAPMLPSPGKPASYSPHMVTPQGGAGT
The description is as above. The conditions noted are these: protein: recombinant; dsDNA, one strand shown. The essentials: as §1

Assay [1] has as its target POU1 (OCT1 POU domain);BOB1 (OBF1, OCA-B) (human;human, UniProt P14859;Q16633 260-458;1-256, |). Briefly: EMSA-SELEX-seq; with BOB1 (ternary complex band); 20 mM Tris-HCl pH 7.6, 140 mM NaCl, 10% glycerol, 0.5 mM EDTA, 0.05% Triton X-100, 0.1 mg/mL BSA, 0.1 mg/mL poly(dI-dC), 5 mM DTT, room temperature, 20 min; high values mean tight binding. The conditions noted are these: protein: recombinant;recombinant; copies: 1;1; dsDNA, one strand shown. The essentials: as §1

The target in assay [2] is T2, POU2 (OCT2 POU domain);BOB1 (OBF1, OCA-B) (human;human, UniProt P09086;Q16633 175-386;1-256, |).
T2 sequence 1: T1 sequence
T2 sequence 2: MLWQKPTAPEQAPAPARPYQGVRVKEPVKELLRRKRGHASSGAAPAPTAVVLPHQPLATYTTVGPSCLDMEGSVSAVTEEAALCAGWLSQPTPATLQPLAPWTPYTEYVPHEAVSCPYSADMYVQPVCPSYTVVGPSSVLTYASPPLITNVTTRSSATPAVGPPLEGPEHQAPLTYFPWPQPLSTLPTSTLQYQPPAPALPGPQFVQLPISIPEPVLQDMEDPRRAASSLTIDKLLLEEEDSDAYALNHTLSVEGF
The assay is described as above. The conditions noted are these: protein: recombinant;recombinant; copies: 1;1; dsDNA, one strand shown. The procedure, abridged:
as §1

Sequence of POU1 (OCT1 POU domain) (P14859 260-458): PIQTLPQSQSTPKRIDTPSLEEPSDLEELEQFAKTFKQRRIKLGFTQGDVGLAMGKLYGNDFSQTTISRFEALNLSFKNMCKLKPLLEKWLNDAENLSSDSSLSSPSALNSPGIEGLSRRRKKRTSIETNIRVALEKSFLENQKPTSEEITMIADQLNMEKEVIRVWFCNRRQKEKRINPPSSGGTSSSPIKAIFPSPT

As to AGGCTAAA, the binding signal is 0.0381 % of ANNNNAAN 8-mers with POU1 (OCT1 POU domain), 0.0414 % of ANNNNAAN 8-mers in the assay with POU2 (OCT2 POU domain), 0.0363 % of ANNNNAAN 8-mers in assay [1] and 0.0454 % of ANNNNAAN 8-mers in assay [2].

In the case of AAAGGAAT, the binding signal with POU1 (OCT1 POU domain) is 0.0953 % of ANNNNAAN 8-mers; with POU2 (OCT2 POU domain), 0.124 % of ANNNNAAN 8-mers; in assay [1] it was 0.0901 % of ANNNNAAN 8-mers; in assay [2], 0.0925 % of ANNNNAAN 8-mers.

Turning to AGCGTAAG, the binding signal is 0.0214 % of ANNNNAAN 8-mers with POU1 (OCT1 POU domain), 0.0293 % of ANNNNAAN 8-mers in the assay with POU2 (OCT2 POU domain), 0.0215 % of ANNNNAAN 8-mers in assay [1] and 0.0338 % of ANNNNAAN 8-mers in assay [2].

For the sequence ATTTTAAG, the binding signal with POU1 (OCT1 POU domain) was 0.108 % of ANNNNAAN 8-mers; in the assay with POU2 (OCT2 POU domain) it was 0.131 % of ANNNNAAN 8-mers; in assay [1] it was 0.0964 % of ANNNNAAN 8-mers; in assay [2] it was 0.101 % of ANNNNAAN 8-mers.

As to AGTCCAAT, the binding signal with POU1 (OCT1 POU domain) was 0.0385 % of ANNNNAAN 8-mers; with POU2 (OCT2 POU domain), 0.0466 % of ANNNNAAN 8-mers; in assay [1] it was 0.0421 % of ANNNNAAN 8-mers; in assay [2], 0.0371 % of ANNNNAAN 8-mers.

For AGAGTAAC, the binding signal with POU1 (OCT1 POU domain) is 0.0206 % of ANNNNAAN 8-mers; with POU2 (OCT2 POU domain), 0.0322 % of ANNNNAAN 8-mers; in assay [1], 0.0234 % of ANNNNAAN 8-mers; in assay [2] it was 0.0264 % of ANNNNAAN 8-mers.

AAATAAAT: the binding signal was 0.261 % of ANNNNAAN 8-mers with POU1 (OCT1 POU domain), 0.275 % of ANNNNAAN 8-mers with POU2 (OCT2 POU domain), 0.232 % of ANNNNAAN 8-mers in assay [1] and 0.22 % of ANNNNAAN 8-mers in assay [2].

As to AGGTGAAA, the binding signal with POU1 (OCT1 POU domain) was 0.0587 % of ANNNNAAN 8-mers; with POU2 (OCT2 POU domain), 0.0466 % of ANNNNAAN 8-mers; in assay [1] it was 0.0601 % of ANNNNAAN 8-mers; in assay [2] it was 0.0471 % of ANNNNAAN 8-mers.

As for ACATGAAG, the binding signal with POU1 (OCT1 POU domain) is 0.0378 % of ANNNNAAN 8-mers; in the assay with POU2 (OCT2 POU domain) it was 0.0449 % of ANNNNAAN 8-mers; in assay [1], 0.03 % of ANNNNAAN 8-mers; in assay [2], 0.0355 % of ANNNNAAN 8-mers.

As to AAGTCAAA, the binding signal with POU1 (OCT1 POU domain) was 0.141 % of ANNNNAAN 8-mers; in the assay with POU2 (OCT2 POU domain) it was 0.113 % of ANNNNAAN 8-mers; in assay [1] it was 0.258 % of ANNNNAAN 8-mers; in assay [2], 0.165 % of ANNNNAAN 8-mers.

In the case of AGCAAAAG, the binding signal is 0.0442 % of ANNNNAAN 8-mers in the assay with POU1 (OCT1 POU domain), 0.0322 % of ANNNNAAN 8-mers with POU2 (OCT2 POU domain), 0.062 % of ANNNNAAN 8-mers in assay [1] and 0.0429 % of ANNNNAAN 8-mers in assay [2].

Regarding AAAGTAAC, the binding signal is 0.0439 % of ANNNNAAN 8-mers with POU1 (OCT1 POU domain), 0.0437 % of ANNNNAAN 8-mers with POU2 (OCT2 POU domain), 0.0605 % of ANNNNAAN 8-mers in assay [1] and 0.0537 % of ANNNNAAN 8-mers in assay [2].

Take ATTAAAAC: the binding signal was 0.108 % of ANNNNAAN 8-mers with POU1 (OCT1 POU domain), 0.122 % of ANNNNAAN 8-mers in the assay with POU2 (OCT2 POU domain), 0.0757 % of ANNNNAAN 8-mers in assay [1] and 0.0718 % of ANNNNAAN 8-mers in assay [2].

As for ACTCAAAT, the binding signal was 0.0889 % of ANNNNAAN 8-mers with POU1 (OCT1 POU domain), 0.061 % of ANNNNAAN 8-mers with POU2 (OCT2 POU domain), 0.127 % of ANNNNAAN 8-mers in assay [1] and 0.0768 % of ANNNNAAN 8-mers in assay [2].

Turning to AGCCTAAT, the binding signal is 0.0503 % of ANNNNAAN 8-mers in the assay with POU1 (OCT1 POU domain), 0.0811 % of ANNNNAAN 8-mers in the assay with POU2 (OCT2 POU domain), 0.0324 % of ANNNNAAN 8-mers in assay [1] and 0.038 % of ANNNNAAN 8-mers in assay [2].

With AGTTAAAT, the binding signal with POU1 (OCT1 POU domain) is 0.219 % of ANNNNAAN 8-mers; in the assay with POU2 (OCT2 POU domain) it was 0.213 % of ANNNNAAN 8-mers; in assay [1], 0.217 % of ANNNNAAN 8-mers; in assay [2], 0.127 % of ANNNNAAN 8-mers.

As for AACGCAAT, the binding signal is 0.0347 % of ANNNNAAN 8-mers with POU1 (OCT1 POU domain), 0.0351 % of ANNNNAAN 8-mers with POU2 (OCT2 POU domain), 0.0242 % of ANNNNAAN 8-mers in assay [1] and 0.0314 % of ANNNNAAN 8-mers in assay [2].

ATAAGAAG: the binding signal in the assay with POU1 (OCT1 POU domain) was 0.0614 % of ANNNNAAN 8-mers; with POU2 (OCT2 POU domain), 0.0771 % of ANNNNAAN 8-mers; in assay [1], 0.0562 % of ANNNNAAN 8-mers; in assay [2] it was 0.0636 % of ANNNNAAN 8-mers.

On to ATTCCAAA, for which the binding signal in the assay with POU1 (OCT1 POU domain) was 0.0481 % of ANNNNAAN 8-mers; with POU2 (OCT2 POU domain), 0.0564 % of ANNNNAAN 8-mers; in assay [1], 0.041 % of ANNNNAAN 8-mers; in assay [2], 0.0578 % of ANNNNAAN 8-mers.

For AATGCAAA, the binding signal is 1.36 % of ANNNNAAN 8-mers with POU1 (OCT1 POU domain), 1.1 % of ANNNNAAN 8-mers with POU2 (OCT2 POU domain), 2.58 % of ANNNNAAN 8-mers in assay [1] and 3.21 % of ANNNNAAN 8-mers in assay [2].

As to AGTGAAAG, the binding signal is 0.0469 % of ANNNNAAN 8-mers with POU1 (OCT1 POU domain), 0.0409 % of ANNNNAAN 8-mers with POU2 (OCT2 POU domain), 0.0624 % of ANNNNAAN 8-mers in assay [1] and 0.0504 % of ANNNNAAN 8-mers in assay [2].

Consider ATTGGAAG, for which the binding signal with POU1 (OCT1 POU domain) was 0.0309 % of ANNNNAAN 8-mers; in the assay with POU2 (OCT2 POU domain) it was 0.0547 % of ANNNNAAN 8-mers; in assay [1] it was 0.0371 % of ANNNNAAN 8-mers; in assay [2] it was 0.0438 % of ANNNNAAN 8-mers.

Take ATGCTAAA: the binding signal is 0.273 % of ANNNNAAN 8-mers with POU1 (OCT1 POU domain), 0.293 % of ANNNNAAN 8-mers with POU2 (OCT2 POU domain), 0.0691 % of ANNNNAAN 8-mers in assay [1] and 0.0817 % of ANNNNAAN 8-mers in assay [2].

As to AAGTTAAA, the binding signal was 0.0858 % of ANNNNAAN 8-mers with POU1 (OCT1 POU domain), 0.0857 % of ANNNNAAN 8-mers with POU2 (OCT2 POU domain), 0.0901 % of ANNNNAAN 8-mers in assay [1] and 0.071 % of ANNNNAAN 8-mers in assay [2].

Turning to AATTTAAA, the binding signal in the assay with POU1 (OCT1 POU domain) was 0.913 % of ANNNNAAN 8-mers; with POU2 (OCT2 POU domain), 0.793 % of ANNNNAAN 8-mers; in assay [1], 0.303 % of ANNNNAAN 8-mers; in assay [2] it was 0.312 % of ANNNNAAN 8-mers.

As for AAACGAAC, the binding signal in the assay with POU1 (OCT1 POU domain) was 0.0328 % of ANNNNAAN 8-mers; in the assay with POU2 (OCT2 POU domain), 0.0293 % of ANNNNAAN 8-mers; in assay [1], 0.0437 % of ANNNNAAN 8-mers; in assay [2], 0.0355 % of ANNNNAAN 8-mers.

Consider ACACTAAG, for which the binding signal with POU1 (OCT1 POU domain) is 0.0179 % of ANNNNAAN 8-mers; with POU2 (OCT2 POU domain), 0.0219 % of ANNNNAAN 8-mers; in assay [1], 0.0226 % of ANNNNAAN 8-mers; in assay [2] it was 0.0289 % of ANNNNAAN 8-mers.

Regarding AGATAAAC, the binding signal in the assay with POU1 (OCT1 POU domain) was 0.04 % of ANNNNAAN 8-mers; with POU2 (OCT2 POU domain) it was 0.0506 % of ANNNNAAN 8-mers; in assay [1] it was 0.0519 % of ANNNNAAN 8-mers; in assay [2] it was 0.0487 % of ANNNNAAN 8-mers.

With AGAGCAAT, the binding signal was 0.0355 % of ANNNNAAN 8-mers in the assay with POU1 (OCT1 POU domain), 0.0443 % of ANNNNAAN 8-mers in the assay with POU2 (OCT2 POU domain), 0.0332 % of ANNNNAAN 8-mers in assay [1] and 0.0363 % of ANNNNAAN 8-mers in assay [2].

ACTTCAAT: the binding signal with POU1 (OCT1 POU domain) is 0.0256 % of ANNNNAAN 8-mers; with POU2 (OCT2 POU domain), 0.038 % of ANNNNAAN 8-mers; in assay [1], 0.0363 % of ANNNNAAN 8-mers; in assay [2], 0.0446 % of ANNNNAAN 8-mers.
